This note sets out measurements from PubChem BioAssay (EPA / NIEHS).

One test deals with SERPINA7 (gene 6906). The experiment in a line: CCTE_GLTED_hTBG: CCTE's human Thyroxine-binding Globulin (TBG) Inhibition Assay, Great Lakes Toxicology and Ecology Division (GLTED) Lab (AID 2284343).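 Note: active chemicals lower fluorescence versus DMSO baseline by displacing probe.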 A digest of the protocol: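 hTBG + test chem, 2 h; ANSA probe displacement; fluorescence readout ex380/em475; DMSO = neg ctrl/baseline; cell-free.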
Test [1] is described as follows: VALA_TUBHUV_Agonist_TubuleLength: VALA Sciences human Umbilical Vein Endothelial Tubule Formation (TUBHUV) Agonism Assay (AID 2284337). The procedure, abridged:
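HUVEC co-cultured with fibroblasts (1:3) 3 days in 10 ng/ml VEGF, then 3 days with compound plus VEGF; 0.1 % DMSO neutral control. Fixed, nuclear and CD31 stained; tubule length by fluorescence imaging.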

The nature of test [2]: VALA_TUBIPS_Agonist_CellCount: Viability Assessment in the VALA Sciences human iPS-derived Endothelial Tubule Formation (TUBIPS) Agonism Assay (AID 2284338).
Test [3] in a line: CCTE_Mundy_HCI_iCellGluta_NOG_NeuronCount: CCTE's Neurite Outgrowth Assay in iCellGluta cells for Neuron Count, Mundy Lab (AID 2284340).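 Note: cells fixed about 48 h after compound addition.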 The procedure, abridged:
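Neuron count read by automated high-content imaging of Hoechst 33342 and betaIII-tubulin/Alexa Fluor-488 labelling in human iPSC glutamatergic neurons. Activity fitted relative to DMSO.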

Test [4] is described as follows: CCTE_Mundy_HCI_iCellGluta_NOG_NeuriteCount: CCTE's Neurite Outgrowth Assay in iCellGluta cells for Neurite Count, Mundy Lab (AID 2284342).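 Note: chemical exposure about 48 hours starting 2 hours after plating.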
Test [5] is described as follows: CCTE_Deisenroth_H295R-HTRF_384WELL_ESTRADIOL: CCTE's H295R-HTRF Assay Evaluation of Estradiol Concentration, Deisenroth Lab (AID 2284361; active = hit-call score of the fitted dose curve at least 0.9, where 1 is the maximum; inactive = score below 0.9). Conditions: actives raise or lower the signal. The procedure, abridged: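 H295R cells exposed 48 h to chemicals at 0.001 - 100 uM final (nine points, triplicate); estradiol in conditioned medium measured by HTRF immunoassay, fitted bidirectionally versus DMSO. Viability by CellTiter-Glo on same plates.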

Test [6] can be described thus: CCTE_Deisenroth_H295R-HTRF_384WELL_TESTOSTERONE: CCTE's H295R-HTRF Assay Evaluation of Testosterone Concentration, Deisenroth Lab (AID 2284373; active = hit-call score of the fitted dose curve at least 0.9, where 1 is the maximum; inactive = score below 0.9). Conditions: actives raise or lower the signal. A digest of the protocol: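 Testosterone secreted into medium was quantified by direct HTRF immunoassay after a 48 h treatment of H295R adrenocortical cells (nine concentrations, 0.001–100 uM final). Gain or loss fitted relative to DMSO; CellTiter-Glo viability read on same plates.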

Test [7] in a line: CCTE_Deisenroth_H295R-HTRF_384WELL_CTOX: Cytotoxicity Assessment in CCTE's H295R-HTRF Assay, Deisenroth Lab (AID 2284380). A digest of the protocol: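 H295R adrenocortical carcinoma cells plated 24 h, then exposed 48 h to nine-point series 0.001–100 uM final, triplicate, n=5. ATP measured by CellTiter-Glo 2.0 luminescence on same plates after medium collection; loss versus DMSO.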

The subject of test [8] is SRY-box transcription factor 17 (SOX17) Protein Expression, Deisenroth Lab, SOX17 (gene 64321). Description: CCTE_Deisenroth_DEVTOX-GLR_legacy_Sox17: (Legacy) CCTE's DevTox GLR-Endo Assay Evaluation of SRY-box transcription factor 17 (SOX17) Protein Expression, Deisenroth Lab (AID 2284341; active = hit-call score of the fitted dose curve at least 0.9, where 1 is the maximum; inactive = score below 0.9). The following applies: actives raise or lower the signal. A digest of the protocol: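 Percent SOX17-positive cells, scored by high-content imaging as mean intensity exceeding pluripotent-control median by 5x BMAD, divided by cell count. Human RUES2-GLR endoderm differentiation, 48 h, two exposures 24 h apart, 1 nM–200 uM; DMSO-referenced bidirectional fitting.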

In test [9] the test system is SRY-box transcription factor 2 (SOX2) Protein Expression, Deisenroth Lab, SOX2 (gene 6657). Description: CCTE_Deisenroth_DEVTOX-GLR_legacy_Sox2: (Legacy) CCTE's DevTox GLR-Endo Assay Evaluation of SRY-box transcription factor 2 (SOX2) Protein Expression, Deisenroth Lab (AID 2284346; active = hit-call score of the fitted dose curve at least 0.9, where 1 is the maximum; inactive = score below 0.9). The procedure, abridged:
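RUES2-GLR human pluripotent cells were differentiated for 48 h with two chemical doses 24 h apart, over 1 nM-200 uM. Sox2+ cells were those above 5x BMAD of the endoderm-control median; percent Sox2+ minus the 0.2% DMSO median was used, from n=4 replicates.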

Where “and” joins values, the source holds several entries; their conditions need not be identical. Equal entries are not always repeated. Records with an inconclusive call do not appear. Some compounds were tested as several samples or in several runs, with calls that do not always agree. Calls of active or inactive are those of the source. Rule for the calls, unless noted: active = hit-call score of the fitted dose curve at least 0.9, where 1 is the maximum; inconclusive = response in the unintended direction; inactive = score below 0.9.

Turning to `CC[C@H](C)[C@@H](C(=O)O)n1sc2ccccc2c1=O`, in the test on SERPINA7 (gene 6906), the AC50 is 18.2 µM (active). On to `O=C(O)Cc1cc(I)c(Oc2cc(I)c(O)c(I)c2)c(I)c1`, for which the call in test [1] and in test [2] was inactive. In the test on SERPINA7 (gene 6906), the half-maximal activity concentration (AC50) was 0.0197 µM (active). For the compound `Cc1cc(C)c(O)c(C)c1`, the result in the test on SERPINA7 (gene 6906) was inactive.

For `C=C(C)C(=O)OCCC(F)(F)C(F)(F)C(F)(F)C(F)(F)C(F)(F)C(F)(F)F`, the compound was classed as inactive in [3] and in test [4]. As for `CC(C)(C)CC(C)(C)c1ccc(O)c(-n2nc3ccccc3n2)c1`, the AC50 in the test on SERPINA7 (gene 6906) is 16.3 µM (active). In the case of `CC#C[C@]1(O)CC[C@H]2[C@@H]3CCC4=CC(=O)CCC4=C3[C@@H](c3ccc(N(C)C)cc3)C[C@@]21C`, the concentration at half-maximal activity (AC50) is 27.3 µM (active) in test [3] and 58.9 µM (active) in test [4]. Moreover, the result in test [3], in test [4], in test [5], in test [6] and in [7] was inactive. Turning to `CC(O)CO` (stereo not drawn), the result in [8] and in test [9] was inactive. `CC1=C(/C=C/C(C)=C/C=C/C(C)=C/C(=O)O)C(C)(C)CCC1`: the AC50 in [8] was 0.109 µM (active); in test [9] it was 82.8 µM (active). Turning to `OCCC(F)(F)C(F)(F)C(F)(F)C(F)(F)C(F)(F)C(F)(F)F`, the compound was called inactive in test [3] and in test [4]. On to `CC[C@H](c1ccc(O)cc1)[C@@H](CC)c1ccc(O)cc1`, for which, in the test on SERPINA7 (gene 6906), the AC50 is 8.97 µM (active).

As to `NC(=O)N1C(=O)C(C(=O)c2cc(Cl)cs2)c2cc(F)c(Cl)cc21` (stereo not drawn), the AC50 in the test with SERPINA7 (gene 6906) was 7.27 µM (active). Still for that read-out and setting: then `O=C(O)c1ccccc1C(c1ccc(O)cc1)c1ccc(O)cc1`, with 49.9 µM (active). `C[C@@H]1C[C@H]2[C@@H]3CCC4=CC(=O)C=C[C@]4(C)[C@@]3(F)[C@@H](O)C[C@]2(C)[C@@]1(O)C(=O)COP(=O)(O)O`: the result in test [8] and in test [9] was inactive.

For `CCCCCCCCCCCCc1ccccc1S(=O)(=O)O`, the AC50 in test [1] was 15.6 µM (active); in test [2] it was 1.5 µM (active); with SERPINA7 (gene 6906), 4.89 µM (active). Regarding `ClC1=C(Cl)C(Cl)(Cl)C(Cl)=C1Cl`, the AC50 with SERPINA7 (gene 6906) is 23.9 µM (active). Still for that read-out and setting: for `O=[N+]([O-])c1ccc(O)cc1` the value was 33.3 µM (active) and 47.2 µM (active). In the case of `OCCC(F)(F)C(F)(F)C(F)(F)C(F)(F)C(F)(F)C(F)(F)C(F)(F)C(F)(F)F`, the compound was called inactive in [4]. Take `COc1ccc([N+](=O)[O-])cc1N`: the AC50 in the test on SERPINA7 (gene 6906) is 50 µM (active).
